Assay outcomes as filed in PubChem.
Sa growth 42C = S. aureus growth inhibition at 42 and 30 °C, primary screen, LtaS inhibitor project, RN4220, two temperatures. relative growth, % (concentration not given with the values). actives 0.53% (n = 170,000). OD600, 20 h, 42 °C; hits give low values;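 active means relative growth at most 50% at the other temperature and 20+ points below 30 °C, or under 10% at both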
Sa helicase inh = inhibitors of S. aureus replicative helicase, primary screen, biochemical, fluorescence unwinding readout; replicative DNA helicase (DnaC/DnaB), Staphylococcus aureus; purified S. aureus helicase, fluorescence unwinding assay; inhibition, % (concentration not given with the values); actives 0.05% (n = 120,000); in the data active means inhibition above about 25%, passing the limit was not always enough
Hits are given with their value; - = inactive; . = not tested or not shown. The full list was thinned out, with hits kept by preference.

SMILES	Sa growth 42C	Sa helicase inh
O=C(Oc1c(C(=O)c2ccccc2)sc2ccccc12)c1ccco1	1.7	-
Cc1ccc(Nc2cc(C)nc(-n3nc(C)cc3C)n2)cc1	0.2	.
CC(=O)/C=C(\O)c1ccc(Cl)cc1	-	-
CCC(=O)Nc1nc2c(s1)CSc1ccccc1-2	6.6	-
C[N+](C)(CCOc1ccccc1)Cc1ccccc1	-	.
CC1(C)[C@H](C(=O)O)N2C(=O)C[C@H]2S1(=O)=O	-	.
COc1ccc(C(c2ccc3cccnc3c2O)N2CCOCC2)cc1 (stereo not drawn)	8.8	-
Cc1cccc(NC(=O)CSc2nnc3[nH]c(=O)cc(C)n23)c1C	-	.
Cc1ccc(C(C)C)c(OCCn2ccnc2)c1	-	-
CCC(=O)Nc1nc2ccccc2s1	-	-
CCOC(=O)N=c1oc2cc(Cl)c(Cl)cc2o1	-	-
O=C(Nc1cccc(C(F)(F)F)c1)c1ccc(-c2ccccc2)cc1	-	-
Cc1ccc(OCCCn2ccnc2)cc1	-	-
O=c1n(Cc2ccc(F)cc2)nc2n1-c1ccccc1SC2	-	.
CC(C)CN(CC(C)C)S(=O)(=O)c1ccc(C(=O)Nc2nnc(-c3ccccn3)o2)cc1	-	-
CCN(CC)C(=O)C(c1ccccc1)c1ccccc1	-	-
COc1ccccc1C(=O)Nc1cccc(C(=O)OCc2cc(=O)n3nc(C4CC4)sc3n2)c1	-	.
CO[C@H]1C[C@H](O[C@H]2[C@H](C)[C@@H](OC3O[C@H](C)C[C@H](N(C)C)[C@H]3O)[C@@H](C)C[C@]3(CO3)C(=O)[C@H](C)[C@@H](O)[C@@H](C)[C@@H](C)OC(=O)[C@@H]2C)O[C@@H](C)[C@@H]1O (stereo partly drawn)	-0.6	.
O=C(C(Cc1ccccc1Cl)C(=O)N1CCc2ccccc21)N1CCc2ccccc21	-	.
Oc1cc2c(cc1C(c1ccc(C(F)(F)F)cc1)N1CCN(c3ccccc3)CC1)OCO2 (stereo not drawn)	-0.7	-
Nc1nc(=S)nc(Cc2ccc3c(c2)CCC3)[nH]1	45	-
O=C(C=C1SCCS1)c1cccs1	-	.
COc1cccc(Cn2nnc3c(=O)[nH]c(C4CCN(C(=O)c5ccccc5Cl)CC4)nc32)c1	0.4	.
Oc1c(CN2CCc3ccccc3C2)cc(Cl)c2cccnc12	.	-
CCc1c(C)sc2c1CCN(C(=O)Nc1cc(OC)c(OC)c(OC)c1)C2c1ccccc1 (stereo not drawn)	-	.
SMILES	Sa growth 42C	Sa helicase inh
Cc1cc2nnnn2c(N(C)S(=O)(=O)c2ccccc2)n1	-	-
O=C(O)C1CCCN1Cc1c[nH]c2ccccc12 (stereo not drawn)	-	-
Cc1ccc(CNC(=O)Cn2ccn(-c3cccc(Cl)c3)c(=O)c2=O)cc1	-	.
COc1ccc(CCNC(=O)c2c[nH]n3c(=O)c(Cc4ccccc4Cl)c(C)nc23)cc1OC	0.7	.
Cc1cccc2nc(-c3ccccn3)c(Nc3ccc(F)cc3)n12	1.2	.
N#CSCC(=O)c1cccs1	1.0	-
O=C(CSc1ccc(S(=O)(=O)N2CCN(Cc3ccccc3)CC2)cn1)NC(=O)NC1CCCC1	-	-
CCC[C@@H]1C[C@@H](C(=O)N[C@@H]([C@H]2O[C@H](SC)[C@H](O)[C@@H](O)[C@H]2O)[C@@H](C)O)N(C)C1	0.0	.
COC(=O)c1ccc2c(=O)[nH]c(COC(=O)CNC(=O)c3cccs3)nc2c1	-	32.0
CCN(CC)C(=O)C(C(F)(F)F)C(F)(F)F	-	-
CCCCOc1ccc(C(=O)N2CCCCC2CCN2CCOCC2)cc1 (stereo not drawn)	-	.
O=C1C(Nc2ccccc2)=C(n2nnc3ccccc32)C(=O)c2ccccc21	-	-
Cc1cc(C)nc(Nc2ccc(S(=O)(=O)Nc3ccccn3)cc2)n1	-	-
CCOC(=O)CC(=N)N	-	63
c1cncc(-c2nc3c4ccccc4nc(NCCCN4CCCCCC4)n3n2)c1	-	-
CC1CCN(C(=O)COc2ccc(-c3ccccc3)cc2)CC1	-	-
O=C(Cn1c(=O)n(-c2ccc(F)cc2)c(=O)c2sc3ccccc3c21)NC1CCCCC1	-	.
CN1CC=C2C(C#N)=C(N)C(C#N)(C#N)C(c3ccccc3)C2C1 (stereo not drawn)	-	-
O=C(O)CCCn1cc(NC(=O)c2ccco2)cn1	-	-
C=CCSc1nnc(-c2ccc(C(C)(C)C)cc2)n1Cc1ccco1	8.7	-
CN1CCN(NC(=O)Cc2cccs2)CC1	-	-
O=C(Nc1ccc(F)cc1)Oc1ccccc1N1CCOCC1	-	-
CS(=O)(=O)c1ccccc1C(=O)Nc1nnc(-c2ccc(Cl)cc2)o1	-	-
O=c1[nH]cnc2scc(-c3ccc4ccccc4c3)c12	-	.
CCN1C=C/C(=C\c2cc[n+](CC)c3ccccc23)c2ccccc21	5.5	82
CCCCc1oc2ccccc2c1C(=O)c1ccc(O)cc1	-	-
